This note sets out measurements from PubChem BioAssay AID2501 (Southern Research Specialized Biocontainment Screening …, 2010).

In all, about 2,200 compounds went through this assay and about 1,200 (55%) were called active. No cut-off is given here; in the data, nearly all actives have IC50 up to about 92 µM. So high a share suggests a set chosen from earlier hits. This is one part of the list.

The assay can be described thus: counter assay for TAg ATPase ADP read-out – biochemical, ADP-Hunter, fluorescence, counter-screen (AID 2501).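 For inhibition: higher means more inhibition.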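 Note: purified T antigen ATPase.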 Conditions: series mostly up to 100 µM.
Take `CC(=O)c1ccc2c(c1)C1C=CCC1C(C(=O)O)N2` (stereo not given): the IC50 (usually the concentration that inhibits the measured activity by half) was “inactive”.
Under `COc1ccc(C2=CC3=C(Br)C(=O)C(C)(OC(=O)c4ccc(Cl)nc4)C(=O)C3=CO2)cc1` (stereo not given) stands “inactive”; under `O=C1c2ccccc2C(=O)N1CCc1c[nH]c2ccc(O)cc12`, 7.26 µM (active); under `O=[N+]([O-])c1cc(Cc2ccccc2)cc(C=Nc2ccc(N3CCOCC3)cc2)c1O`, 3.16 µM (active).
In the case of `CC(=O)Nc1ccc(OC(=O)C(CCS(C)(=O)=O)N2C(=O)c3ccccc3C2=O)cc1` (stereo not given), the half-inhibitory concentration (IC50) is 7.41 µM (active).
Consider `Cc1ccc(-n2nnnc2C(Cl)(Cl)c2nnnn2-c2ccc(C)cc2)cc1`, for which the IC50 result is “inactive”.
As for `Cc1ccsc1C(=O)N1CCCC(CCC(=O)N2CCN(c3ccccn3)CC2)C1` (stereo not given), the IC50 result is “inactive”.
With `CC(=O)Oc1ccc(C(=O)Nc2ccccc2C(=O)N2CCCCC2)cc1`, the IC50 entry is “inactive”.
Consider `N#C/C(=C\c1ccc(O)c(O)c1)C(=O)NCCCc1ccccc1`, for which the concentration for half-maximal inhibition (IC50) was 8.38 µM (active).
For `CCc1ccc2cccc3c2c1N=CN3C`, the half-inhibitory concentration (IC50) was 8.65 µM (active).
The entry for `CC(=O)Nc1ccc(NC(=O)C(C)N2CCN(S(=O)(=O)c3ccc(C)cc3)CC2)cc1` (stereo not given) is “inactive”.
Turning to `Cc1ccc(S(=O)(=O)/N=C(/Sc2ccccc2C(=O)O)c2ccccc2)cc1`, the IC50 result was “inactive”.
The entry for `CC1=NN(c2nc(-c3ccc(C#N)cc3)cs2)C(=O)C1` is “inactive”.
`Cc1ccc(NC(=S)NCC2CCN(C(C)c3ccccc3)C2)cc1C` (stereo not given): the IC50 result is “inactive”.
For `CCc1cccc2c(C(=O)CN3C(=O)NC(C)(c4cccc5ccccc45)C3=O)c[nH]c12` (stereo not given), the IC50 result is “inactive”.
The figure for `CCCCOC1(c2ccccc2)NC(=S)NN=C1c1ccccc1` (stereo not given) is 4.2 µM (active); for `Cc1ccccc1OCC(=O)NCC(=O)OCC(=O)c1ccc([N+](=O)[O-])cc1` it is “inactive”.
With `CCN(c1ccccc1)S(=O)(=O)c1ccc(Cl)c(NC(=O)COC(=O)c2cc(O)c3ccccc3c2O)c1`, the IC50 result is “inactive”.
Consider `Cc1ccc2oc(=O)c(/C=C(\O)CC(C)C)nc2c1`, for which the half-maximal inhibitory concentration (IC50) is 4.38 µM (active).
Take `COc1cc(/C=C(\C#N)C(=O)c2ccc(O)c(O)c2)cc(I)c1O`: the IC50 is 12.3 µM (active).
Under `COc1ccc(C)cc1NC(=O)COC(=O)c1ccc([N+](=O)[O-])o1` stands “inactive”; under `CCOc1ccccc1NC(=O)NC(C)c1ccncc1` (stereo not given), “inactive”.
Regarding `Oc1cc2c(cc1O)C1c3ccc(O)c(O)c3OCC1(O)C2` (stereo not given), the IC50 entry was “inactive”.
`COC(=O)c1ccc(-c2ccc(/C=N/N3C(=O)C4C5C=CC(C6CC56)C4C3=O)o2)cc1` (stereo not given): the IC50 result is “inactive”.
The entry for `C=CCc1ccc(OCCN2CCc3ccccc3C2)c(OC)c1` is “inactive”; for `C/C(=N\NC(=O)Cn1cc([N+](=O)[O-])cn1)c1ccc(O)cc1` it is 10.7 µM (active); for `NC(=O)c1sc2nnc(-c3ccccc3)c(-c3ccccc3)c2c1N` it is “inactive”.
As to `CCCCn1nc(NS(=O)(=O)c2cccc3nonc23)c2cc3cccc(C)c3nc21`, the half-inhibitory concentration (IC50) was 20.5 µM (active).
For `C#CCOCCOCCOCCNc1nc(N2CCN(C(=O)CCCCCCCCCCNC(=O)[C@H]([C@@H](C)CC)n3cc(CCCCN=C(N)N)nn3)CC2)nc(N2CCN(C(=O)CCCCCCCCCCNC(=O)[C@H](CCCN=C(N)N)n3cc(C[C@@H](C)CC)nn3)CC2)n1`, the IC50 entry is “inactive”.
Take `O=C1NN(c2cccc(Br)c2)C(=O)/C1=C\c1ccc(O)cc1`: the half-maximal inhibitory concentration (IC50) is 11.6 µM (active).
Consider `CCn1c2ccccc2c2nnc(SCC(=O)N(C)C3CCS(=O)(=O)C3)nc21` (stereo not given), for which the IC50 entry is “inactive”.
With `O=C(c1ccccc1)N1CCN(c2ccc(NCc3ccc4c(c3)OCO4)cc2)CC1`, the concentration for half-maximal inhibition (IC50) was 5.7 µM (active).
The entry for `COc1c(F)c(F)c(C(=O)O)c(Nc2ccc(C)cc2)c1F` is “inactive”.
On to `Cc1nc2ccc(N=NN(C)C)cc2[nH]1`, for which the IC50 entry is “inactive”.
With `CCN(CC)C(=O)c1cc([N+](=O)[O-])cc2c1-c1ccc([N+](=O)[O-])cc1C2=C(C#N)C#N`, the IC50 entry was “inactive”.
With `Cc1ccc(N(C=NC#N)CC(=O)N2CCN(c3ccccc3)CC2)cc1`, the IC50 result is “inactive”.
For `O=S1(=O)N=C(Nc2ccc(O)cc2)c2ccccc21`, the half-maximal inhibitory concentration (IC50) was 3.57 µM (active).
As for `CCOc1cc(N2CCOCC2)c(OCC)cc1NC(C)C(=O)N1CCC(C)CC1` (stereo not given), the IC50 was 5.37 µM (active).
Under `CCN(C(=O)CN1CCN(c2cccc(Cl)c2)CC1)c1c(N)n(Cc2ccccc2)c(=O)[nH]c1=O` stands “inactive”; under `Cc1cc(-c2n[nH]c(=S)n2/N=C/c2cccs2)n[nH]1`, 52.3 µM (active).
`S=c1[nH]nc(-c2n[nH]c3c2CCC3)n1/N=C/C=C/c1ccco1`: the half-inhibitory concentration (IC50) is 28.2 µM (active).
In the case of `CN1\C(=C/C=C/C=C/C=[N+](C)C)C(C)(C)c2ccccc21`, the concentration for half-maximal inhibition (IC50) was 12.3 µM (active).
Consider `CC(C)(C)c1ccc(C(=O)n2cnc3ccccc32)cc1`, for which the IC50 entry was “inactive”.
The entry for `O=C(COC(=O)CSc1ccc([N+](=O)[O-])cc1)NCCc1ccccc1` is “inactive”; for `Cc1cccc(-n2c(O)c(C=Nc3ccc(O)cc3)c3ccccc3c2=O)n1` it is 3.7 µM (active).
For the compound `COc1ccc(N2CSC3=C(C#N)C(c4cccs4)CC(=O)N3C2)cc1` (stereo not given), the IC50 is 7.88 µM (active).
Take `CCN(CC)c1ccc(NC(=O)CCNC(=O)c2ccco2)cc1`: the IC50 was 5.22 µM (active).
Turning to `O/N=C/c1ccc2ccccc2c1`, the IC50 entry was “inactive”.
Regarding `CSS(=O)(=O)c1cccc2cccnc12`, the IC50 result is “inactive”.
For `O=C(Nc1ccc(O)cc1)/C(=C\c1cccs1)NC(=O)c1ccccc1`, the IC50 was 8.43 µM (active).
`COc1ccccc1CNC(=O)COC(=O)c1c(C)nn(-c2ccccc2)c1Cl`: the IC50 result was “inactive”.
The figure for `COc1ccc(NC2SC(=O)N(C)C2=O)cc1` (stereo not given) is 91 µM (active).
Regarding `COc1ccc(C2=CC3=C(Br)C(=O)C(C)(OC(=O)c4ccco4)C(=O)C3=CO2)cc1` (stereo not given), the IC50 result was “inactive”.
`FC(F)(F)C1CCCN(c2nsc3ccccc23)C1` (stereo not given): the IC50 result was “inactive”.
Take `Nc1ccc(-c2nc3c(Cl)c(N)ccc3[nH]2)cc1`: the IC50 is 3.24 µM (active).
The entry for `Cn1c(CCC(=O)Nc2cc(S(C)(=O)=O)ccc2Cl)nc2cc(S(=O)(=O)N3CCOCC3)ccc21` is “inactive”.
Turning to `O=C1ON=C(c2ccccc2)/C1=C\c1ccco1`, the IC50 result is “inactive”.
`CCOC(=O)Cn1c(=O)oc2cc(S(=O)(=O)NCCC(C)C)ccc21`: the IC50 result is “inactive”.
With `CC(C(=O)Nc1ccc(C(=O)O)c(O)c1)N1C(=O)/C(=C\c2ccco2)SC1=S` (stereo not given), the IC50 result is “inactive”.
Under `CN(C)C(=O)c1c(-c2ccccc2)oc2ccc(O)cc12` stands 17.2 µM (active); under `CC1(c2ccccc2)NC(=O)N(CC(=O)Nc2ccc(S(=O)(=O)Nc3ncccn3)cc2)C1=O` (stereo not given), “inactive”; under `COc1cc(/C=N/NC(=O)CC#N)cc(Br)c1O`, 6.13 µM (active).
For `CNc1nn(-c2cccc(Cl)c2)nc1N`, the concentration for half-maximal inhibition (IC50) was 9.76 µM (active).
`CCN(CC)c1ccc(NC(=O)c2ccco2)cc1`: the 50% inhibitory concentration (IC50) is 4.57 µM (active).
With `Cc1ccc(C2C(C#N)=C(N)Oc3c2oc(CO)cc3=O)o1` (stereo not given), the IC50 entry is “inactive”.
`O=C(Nc1cccc(N2C(=O)C=CC2=O)c1)c1cccs1`: the IC50 result was “inactive”.
Take `CCOc1cc(/C=C2\NC(=S)N(c3c(C)n(C)n(-c4ccccc4)c3=O)C2=O)ccc1O`: the IC50 was 3.07 µM (active).
As to `COC(=O)/C=C/c1ccc(OC(=O)OC)c(OC(=O)OC)c1`, the IC50 was 8.79 µM (active).
Turning to `Cc1cc(N)ccc1N=Nc1c(C)n(C)n(-c2ccccc2)c1=O`, the 50% inhibitory concentration (IC50) is 8.16 µM (active).
The entry for `Cc1cccc(N2CCN(C(=O)Cn3sc4nc(C)cc(C)c4c3=O)CC2C)c1` (stereo not given) is “inactive”.
For the compound `C=C(C)C(=O)O[C@H]1C/C(C)=C\C(=O)/C=C(\C)[C@H](O)[C@@H]2OC(=O)C(=C)[C@@H]21`, the IC50 result is “inactive”.
Regarding `CC1(OC(=O)CCc2ccccc2)C(=O)C=C2C=C(c3ccc(C#N)cc3)N(Cc3ccco3)C=C2C1=O` (stereo not given), the IC50 result is “inactive”.
As to `O=[N+]([O-])c1cc([N+](=O)[O-])c2cccnc2c1Oc1ccccc1O`, the IC50 is 21.8 µM (active).
In the case of `CCN(CC)c1ccc(NC(=O)c2ccccc2F)cc1`, the IC50 is 4.71 µM (active).
For `C=CCSc1nc(N)c(NC(=O)c2ccco2)c(=O)[nH]1`, the IC50 result was “inactive”.
In the case of `COc1ccc(CNC(=S)N/N=C/c2ccc(O)c(OC)c2)cc1`, the IC50 was 7.64 µM (active).
Regarding `Cc1ccc(S(=O)(=O)N2[C@@H](c3ccc(Cl)cc3)C(C(=O)O)=CC[C@H]2c2ccc(Cl)cc2)cc1`, the IC50 result is “inactive”.
For `O=C1NN(c2ccccc2)C(=O)/C1=C/c1ccc(-c2ccc(C(=O)O)cc2)o1`, the IC50 is 13.4 µM (active).
Turning to `CCOc1ccccc1NC(=O)COC(=O)c1cccc(-c2ccc(OC(C)=O)cc2)c1`, the IC50 entry is “inactive”.
On to `O=C(C1CCCN(S(=O)(=O)c2cccc3nonc23)C1)N1CCN(c2ccccc2)CC1` (stereo not given), for which the IC50 entry was “inactive”.
In the case of `COc1cc(/C=C2/C(=O)c3cccc([N+](=O)[O-])c3C2=O)c(Br)cc1O`, the IC50 is 23.4 µM (active).
With `Nc1ccccc1-c1nc2ccccc2s1`, the IC50 entry was “inactive”.
For the compound `CCOc1ccc(NCc2cccn2-c2nnc(N3CCC(C(=O)NCCCN4CCCCC4C)CC3)s2)cc1` (stereo not given), the IC50 was 6.99 µM (active).
The figure for `COc1ccc(C(=O)/C=C(\C)Nc2ccc(NC(C)=O)cc2)cc1` is 17.8 µM (active); for `N=c1c[n+](N2CCOCC2)[n-]o1` it is “inactive”.
`Nc1cc(C(=O)O)c(N)c2c1C(=O)c1ccccc1C2=O`: the IC50 was 14.7 µM (active).
Turning to `Nc1ccc(-n2nncc2-c2ccc(Cl)cc2)cc1`, the IC50 entry is “inactive”.
Regarding `CN(C)c1oc(-c2ccccc2[N+](=O)[O-])nc1C#N`, the IC50 entry was “inactive”.
Consider `C=CS(=O)c1sc(Cl)c(N2CCOCC2)c1[N+](=O)[O-]` (stereo not given), for which the IC50 result is “inactive”.
Turning to `COc1cc(/C=N/NC(=O)c2ccc(Cn3cc([N+](=O)[O-])cn3)o2)cc(Br)c1O`, the concentration for half-maximal inhibition (IC50) was 8.55 µM (active).
Take `O=c1cc(-c2ccc(O)cc2)oc2cc(O)c(C3OC(CO)C(O)C(O)C3O)c(O)c12` (stereo not given): the IC50 was 18.6 µM (active).
Turning to `CCS(=O)(=O)c1nc(S(=O)(=O)c2ccc(Cl)cc2)c(NCc2ccccn2)s1`, the IC50 entry was “inactive”.
Consider `COc1cc(/C=C2\SC(=S)N(NS(=O)(=O)c3ccc(C)cc3)C2=O)ccc1O`, for which the IC50 was 8.48 µM (active).
The entry for `O=C(CCN1C(=O)c2ccccc2S1(=O)=O)NCc1ccco1` is “inactive”.
In the case of `Cn1c(SCC(=O)c2cc(Cl)c(Cl)s2)nnc1-c1ccco1`, the IC50 result is “inactive”.
For `COc1cc(/C=C2\C(=O)NN(c3ccccc3)C2=O)cc([N+](=O)[O-])c1O`, the IC50 was 59.3 µM (active).
With `CCOC(=O)c1cc(-c2ccc(N)cc2)sc1N`, the half-maximal inhibitory concentration (IC50) is 5.53 µM (active).
For `CC(/C=N/n1c(-c2ccncc2)n[nH]c1=S)=C\c1ccco1`, the IC50 is 44.3 µM (active).
On to `O=C1c2sc3nc4n(c(=O)c3c2CCC1Br)CCCCC4` (stereo not given), for which the IC50 entry was “inactive”.
Under `COCCCNc1nnc(Cc2ccc(Cl)cc2)c(=O)[nH]1` stands “inactive”; under `CC(C)S(=O)(=O)C1=NSC2=NC(=O)/C(=C\c3ccc(-c4ccccc4)o3)C(=N)N21`, “inactive”; under `O=C(CSc1nnc(CNC(=O)c2ccco2)o1)Nc1ccccc1C(F)(F)F`, “inactive”.
For `Oc1ccc2ccccc2c1C=Nc1ccc(N2CCOCC2)cc1`, the half-maximal inhibitory concentration (IC50) was 2.74 µM (active).
Consider `Cc1ccc(/C=C2/SC(=O)NC2=S)o1`, for which the half-inhibitory concentration (IC50) is 4.25 µM (active).
For the compound `COc1cc(Cn2nnc3ccccc32)ccc1O`, the IC50 is 3.65 µM (active).
